According to PubChem BioAssay (Tox21):
Several values for one entry are separate records, joined by “and”; a condition that tells them apart may be missing. Equal entries are not always repeated. Inconclusive results are not listed. Where a call stands in place of a potency, no number is given. Some compounds were tested as several samples or in several runs, with calls that do not always agree. Activity calls are given as the source filed them. Calls come from the whole dose curve; as a rule, active = well fitted inhibition curve with a large enough effect in the repeat runs; inconclusive = weak or mixed curves, or effect the other way; inactive = no such curve, though single readings can be large or run the other way.

molecular target: Nuclear receptor subfamily 1 group I member 3 (Homo sapiens) (UniProt Q14994); experiment: qHTS assay to identify small molecule antagonists of the constitutive androstane receptor (CAR) signaling pathway (AID 1224838); conditions: HepG2-CYP2B6-hCAR luciferase, CITCO-stimulated, 24 h; series mostly up to 92.4 µM;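 note: HepG2 cells stably expressing hCAR with CYP2B6 luciferase reporter stimulated by CITCO; nearly all actives have a fitted effect of over 40% in size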
From the text: U.S. Tox21 Program National Center for Advancing Translational Sciences [NCATS] NIH Chemical Genomics Center [NCGC] U.S. Environmental Protection Agency [EPA] National Institutes of Environmental Health Sciences [NIEHS] National Toxicology Program [NTP] U.S. Food and Drug Administration [FDA] Tox21 Assay Overview: The constitutive androstane receptor (CAR) is a nuclear receptor which regulates multiple drug metabolizing enzymes (DMEs) and transporters. Activating CAR will generally increase the transcription and subsequent translation of CYP2B6 and CYP3A4. These two DMEs represent about 50% of the drug metabolizing potential in the body. When CAR is deactivated, the metabolizing potential in the body will decrease, subsequently increasing the toxicity in the body or lowering the therapeutic potential of a pro-drug. Recently, there have also been studies performed indicating CARs role in energy metabolism and cancer therapy. Therefore, inhibiting CARs activity could have a potential effect on diabetes and cancer. Identifying environmental toxins and compounds which modulate CAR, through the use of the Tox21 10K compound collection, will be an important step in determining the toxicity and potential therapeutic effects these factors will have on the human body.
Tox21 Assay Protocol Summary: A double-stable (hCAR and CYP2B6-2.2kb) transfected cell line, derived from human hepatoma (HepG2) cells, was utilized for the duration of the quantitative high-throughput screens. The HepG2-CYP2B6-hCAR cells suspended in DMEM culture medium supplemented with 10% FBS, 5 ug/mL blasticidin, 0.5 mg/mL geneticin, 100 U/mL penicillin and 100 ug/mL streptomycin were dispensed at 2500 cells/4 uL/well in 1536-well white solid bottom plates using a Multidrop Combi. After the assay plates were incubated at 37 C/5% CO2 for 4 hrs, 23 nL of compounds at 15 concentrations (from 5-48 columns) or positive control (from 1 to 4 columns) were transferred to the assay plates using a Pintool station. One uL of CITCO, was added using a Flying Reagent Dispenser to generate a final concentration of 50 nM CITCO inside each well. After a 24 hr incubation period at 37 C/5% CO2, four uL of ONE-Glo reagent was added into the assay plates using a Flying Reagent Dispenser. After a 30 min incubation period at room temperature, the luminescence intensity in the assay plates was measured using a ViewLux plate reader.
Potency is the fitted concentration of half-maximal effect.

Chain of Nuclear receptor subfamily 1 group I member 3 (Homo sapiens) (Q14994 whole entry, looked up): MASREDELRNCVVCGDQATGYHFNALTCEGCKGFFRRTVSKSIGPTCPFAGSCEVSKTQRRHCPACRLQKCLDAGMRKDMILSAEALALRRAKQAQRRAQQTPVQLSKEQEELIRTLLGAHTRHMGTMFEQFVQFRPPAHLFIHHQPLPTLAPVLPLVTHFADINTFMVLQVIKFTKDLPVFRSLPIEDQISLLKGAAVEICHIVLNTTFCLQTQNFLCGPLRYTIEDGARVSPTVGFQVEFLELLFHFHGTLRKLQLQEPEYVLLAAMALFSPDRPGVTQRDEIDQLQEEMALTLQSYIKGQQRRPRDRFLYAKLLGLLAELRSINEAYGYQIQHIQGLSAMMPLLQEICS

SMILES	Potency
Cc1cc(Cl)ccc1N	inactive
C=CCOC(Cn1ccnc1)c1ccc(Cl)cc1Cl (stereo not drawn)	38.7 µM (active) and 48.6 µM (active) and inactive
CCCCCCCCCCCCCCCCn1cc[n+](C)c1	inactive and 30.9 µM (active) and 27.4 µM (active)
CCOP(=S)(OCC)Oc1ccc2c(C)c(Cl)c(=O)oc2c1	inactive
O=C(O)c1ccccc1O	inactive
C1CCC(NC2CCCCC2)CC1	inactive
Nc1ccc(-c2ccc(N)cc2)cc1	inactive
CCC(=O)C(CC(C)N(C)C)(c1ccccc1)c1ccccc1 (stereo not drawn)	inactive
Oc1cccc2cccnc12	1.38 µM (active) and 770 nM (active) and inactive
CC(=O)[O][Hg][c]1ccccc1	2.41 µM (active) and 4.33 µM (active) and 5.31 µM (active)
COP(=O)(OC)C(O)C(Cl)(Cl)Cl (stereo not drawn)	inactive
C[C@]12CCC(=O)C=C1CC[C@@H]1[C@@H]2CC[C@]2(C)C(=O)CC[C@@H]12	inactive
Cc1cc(-c2ccc(N)c(C)c2)ccc1N	inactive
Nc1ccc(Cl)cc1	inactive
CCNc1nc(Cl)nc(NCC)n1	inactive
Oc1ccccc1-c1ccccc1	inactive
O=P1(N(CCCl)CCCl)NCCCO1 (stereo not drawn)	inactive
O=C(O)C(Cl)(Cl)Cl	inactive
CC[N+](CC)(CC)CC	inactive
Cc1cc(Cl)ccc1OCC(=O)O	inactive
OCCOc1ccccc1	inactive
O=[N+]([O-])c1ccccc1O	inactive
COCC(=O)N(c1c(C)cccc1C)C(C)C(=O)OC (stereo not drawn)	inactive
